From PubChem BioAssay come the findings set out here.

“And” between values parts separate entries of the source, which are not always exact repeats. Equal values may be shown once. Inconclusive results are not listed. For some of these results: Entries with a potency or affinity are not part of this list. The source made the active and inactive calls. Unless noted, the rule behind the calls is not given here.

Assay [1] in a line: liver-stage malaria parasite growth inhibition, primary screen, cell-based, HepG2, luciferase luminescence, HepG2 viability (AID 624349; in the data active = parasite load remaining mostly below about 12%, no sharp cut-off; inactive = mostly above about 10%;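 note: 100% = mean of DMSO negative control wells on the same plate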). To be noted: P. berghei liver stage in HepG2, luciferase luminescence, concentration not given here; parasite load remaining: stronger effect = lower value; viability: measured here: HepG2 viability without parasites.
The target in assay [2] is 6-phosphogluconate dehydrogenase, decarboxylating (Homo sapiens) (UniProt P52209). Description: 6PGD enzyme inhibitors, primary screen, biochemical, human, recombinant enzyme, NADPH absorbance (AID 1159550;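 active = at least 20% inhibition of 6-phosphogluconate dehydrogenase activity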). The following applies: recombinant 6PGD, NADPH absorbance 341 nm; at 10 µM; stronger effect = higher value.
Assay [3] is described as follows: differential killing of epithelial or mesenchymal cells, primary screen, imaging, PC-3E GFP, TEM4-18 mCherry, co-culture (AID 1345086;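 active = compounds killing one labelled cell type while sparing the other, by normalised counts and ratio limits, not self-fluorescent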;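 for all read-outs here: cells exposed to compound for 72 h before imaging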;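 for red/green cell ratio (normalised): normalised mesenchymal count divided by normalised epithelial count so high means epithelial killing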). The following applies: imaging cell counts, at 1 µM; for red/green cell ratio (normalised): actives lie on both sides.
Assay [4] deals with Aerobactin synthetase IucA (Klebsiella pneumoniae hvKP1). Briefly: Biochemical IucA enzyme inhibition primary screen of the Spectrum library (AID 1346200).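 Note: 100% = wells without compound and 0% = wells lacking enzyme.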 The following applies: malachite green pyrophosphate, A620, at 8 µM, stronger effect = lower value.
A short description of assay [5]: sensitizers of A549 cells to miR-34 induction, primary screen, imaging, A549 dox-inducible miR-34, nuclei and caspase counts (AID 1347080;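 active = compounds whose cell count with miR-34 switched on is under 0.7 times the count with it off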). The following applies: A549 miR-34 inducible, Hoechst nuclei count, 48 h.
Assay [6] in a line: survival rescue of mitochondrial mutant cells in low glucose, primary screen, MELAS cybrids, Rieske KO mouse fibroblasts, CellTiter-Glo (AID 1508586;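 active = mean z-score across replicates of 1.96 or higher in either the MELAS or the Rieske mutant cell line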;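 note: z relative to plate mean and SD of compound and empty wells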). A general note: ATP-based viability assays read luminescence as a measure of living cells.
The target in assay [7] is Mitogen-activated protein kinase 7 (Homo sapiens) (UniProt Q13164). Briefly: ERK5 transactivation activators in reporter cells, primary screen, cell-based, HTS (AID 1508626;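 active = luciferase signal above three times the same-plate solvent-only control wells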;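 note: luciferase driven by Gal4-ERK5 fusion binding five Gal4 sites before minimal TATA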). The following applies: HeLa Gal4-ERK5 transactivation, 18 h, at 5 µM, stronger effect = higher value.
Assay [8] deals with ATP-dependent translocase ABCB1 (Homo sapiens) (UniProt P08183). Description: MDR1 (ABCB1) efflux transporter inhibition, cell-based (AID 377; in the data active = fluorescence slope change above about 50%). The following applies: MDR1-expressing cells, fluorescent substrate accumulation slope; stronger effect = higher value; concentration not given here.
The nature of assay [9]: polyglutamine-triggered caspase-3 activation inhibitors, cell-based (AID 1583). To be noted: polyglutamine-induced caspase-3 activation, cell assay; stronger effect = higher value;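 tested at 10 µM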.
Assay [10] is described as follows: suppressors of polyQ aggregation in yeast, 75Q-TubU reporter (AID 1593). To be noted: Yeast 75Q polyglutamine aggregation reporter.
Assay [11] in a line: rescue of polyQ-huntingtin neuronal dysfunction in worms, whole organism, C. elegans mechanosensory neurons, N-terminal huntingtin (AID 1599). To be noted: touch response, stronger effect = higher value.
The nature of assay [12]: inhibitors of mitochondrial cytochrome c release, biochemical, purified mitochondria (AID 1603).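 Note: mouse liver mitochondria challenged with calcium chloride; signal normalized to the plate average as 100%.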 The following applies: stronger effect = lower value.
Assay [13] is described as follows: inhibitors of polyQ protein aggregation (AID 1604). To be noted: polyglutamine-induced protein aggregation inhibition assay; stronger effect = higher value; tested at 2.5 µM.
Assay [14] in a line: enhancers of glutamate uptake in motor neurons, MN-1 cell line (AID 1612).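 Note: tested at 1 µM final; 0% = mean of DMSO vehicle wells on each plate; positive means more glutamate uptake than control and negative means less.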 The following applies: MN-1 motor neuron cells, stronger effect = higher value.
A short description of assay [15]: reducers of polyQ inclusions in PC12 cells, cell-based, NGF-treated PC12, GFPQ80 (AID 1614).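 Note: lower means fewer inclusions and 0 means no inclusions at all.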 To be noted: PC12 NGF-treated GFP-polyQ80 inclusion reduction.
Assay [16] is described as follows: suppressors of polyglutamine aggregation in yeast, 75Q-TubH (AID 1616). The following applies: S. cerevisiae 75Q-TubH polyglutamine aggregation suppression; stronger effect = higher value.
A short description of assay [17]: hESC survival regulators, cell-based (AID 493140).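 Note: cells exposed to compounds for four days before counting.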 The following applies: human embryonic stem cell survival screen; stronger effect = higher value.
Assay [18] deals with NAD(+) hydrolase SARM1 (Homo sapiens) (UniProt Q6SZW1). Description: SARM1 TIR NADase inhibitors, cell lysate, NAD-Glo luminescence (AID 1508614;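 active = compound whose remaining NAD level is above about 45 nM, limit read from the data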;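 note: higher remaining NAD means stronger inhibition of SARM1 NADase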). To be noted: SAM-TIR HEK293T lysate NADase, at 1 µM, stronger effect = higher value.
Where [19] appears, read: measured here: epithelial PC-3E GFP cell survival.
The mark [20] stands for this setting: measured here: mesenchymal TEM4-18 mCherry cell survival.
[21] abbreviates: measured here: relative caspase fold change +Dox/-Dox.
Setting [22] is: measured here: total cells with miR-34 induction, stronger effect = lower value.
[23] abbreviates: measured here: total cells without miR-34 induction.
Setting [24] is: MELAS cybrid survival, CellTiter-Glo 48 h, stronger effect = higher value.
Setting [25] is: Rieske KO mouse fibroblast survival, CellTiter-Glo 72 h.

Mitogen-activated protein kinase 7 (Homo sapiens), sequence (Q13164 whole entry, looked up, the tested form may be a part): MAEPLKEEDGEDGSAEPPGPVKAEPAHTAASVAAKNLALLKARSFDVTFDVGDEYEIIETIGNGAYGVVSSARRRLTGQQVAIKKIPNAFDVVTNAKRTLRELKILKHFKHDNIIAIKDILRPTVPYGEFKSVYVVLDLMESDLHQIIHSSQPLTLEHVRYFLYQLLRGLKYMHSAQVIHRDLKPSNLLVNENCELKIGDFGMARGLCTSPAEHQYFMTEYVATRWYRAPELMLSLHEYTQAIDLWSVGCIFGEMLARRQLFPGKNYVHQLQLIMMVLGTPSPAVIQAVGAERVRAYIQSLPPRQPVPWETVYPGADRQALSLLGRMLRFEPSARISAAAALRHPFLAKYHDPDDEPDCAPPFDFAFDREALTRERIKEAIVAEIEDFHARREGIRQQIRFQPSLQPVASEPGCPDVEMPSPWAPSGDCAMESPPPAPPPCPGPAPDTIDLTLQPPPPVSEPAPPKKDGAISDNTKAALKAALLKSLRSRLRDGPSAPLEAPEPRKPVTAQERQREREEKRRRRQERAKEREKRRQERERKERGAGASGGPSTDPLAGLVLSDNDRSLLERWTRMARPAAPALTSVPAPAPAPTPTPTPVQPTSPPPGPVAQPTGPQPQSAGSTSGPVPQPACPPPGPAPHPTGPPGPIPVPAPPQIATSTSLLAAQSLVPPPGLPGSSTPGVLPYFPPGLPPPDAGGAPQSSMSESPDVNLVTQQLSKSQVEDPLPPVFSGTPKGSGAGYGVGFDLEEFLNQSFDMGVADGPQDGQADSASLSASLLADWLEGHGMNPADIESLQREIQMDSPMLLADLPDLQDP
6-phosphogluconate dehydrogenase, decarboxylating (Homo sapiens), sequence (P52209 whole entry, looked up): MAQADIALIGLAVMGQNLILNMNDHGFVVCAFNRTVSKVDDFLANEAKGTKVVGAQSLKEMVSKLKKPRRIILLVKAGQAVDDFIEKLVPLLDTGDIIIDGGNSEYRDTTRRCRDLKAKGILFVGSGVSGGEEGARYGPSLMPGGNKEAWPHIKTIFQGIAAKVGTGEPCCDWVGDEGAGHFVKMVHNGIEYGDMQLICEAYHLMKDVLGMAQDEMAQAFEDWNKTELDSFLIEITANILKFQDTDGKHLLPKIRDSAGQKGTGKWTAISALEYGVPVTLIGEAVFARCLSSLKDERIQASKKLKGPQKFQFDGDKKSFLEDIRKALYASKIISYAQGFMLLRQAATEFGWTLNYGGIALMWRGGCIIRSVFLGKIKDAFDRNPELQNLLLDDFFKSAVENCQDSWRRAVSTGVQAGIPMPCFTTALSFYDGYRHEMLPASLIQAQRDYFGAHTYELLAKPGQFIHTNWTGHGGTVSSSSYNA
NAD(+) hydrolase SARM1 (Homo sapiens), sequence (Q6SZW1 whole entry, looked up): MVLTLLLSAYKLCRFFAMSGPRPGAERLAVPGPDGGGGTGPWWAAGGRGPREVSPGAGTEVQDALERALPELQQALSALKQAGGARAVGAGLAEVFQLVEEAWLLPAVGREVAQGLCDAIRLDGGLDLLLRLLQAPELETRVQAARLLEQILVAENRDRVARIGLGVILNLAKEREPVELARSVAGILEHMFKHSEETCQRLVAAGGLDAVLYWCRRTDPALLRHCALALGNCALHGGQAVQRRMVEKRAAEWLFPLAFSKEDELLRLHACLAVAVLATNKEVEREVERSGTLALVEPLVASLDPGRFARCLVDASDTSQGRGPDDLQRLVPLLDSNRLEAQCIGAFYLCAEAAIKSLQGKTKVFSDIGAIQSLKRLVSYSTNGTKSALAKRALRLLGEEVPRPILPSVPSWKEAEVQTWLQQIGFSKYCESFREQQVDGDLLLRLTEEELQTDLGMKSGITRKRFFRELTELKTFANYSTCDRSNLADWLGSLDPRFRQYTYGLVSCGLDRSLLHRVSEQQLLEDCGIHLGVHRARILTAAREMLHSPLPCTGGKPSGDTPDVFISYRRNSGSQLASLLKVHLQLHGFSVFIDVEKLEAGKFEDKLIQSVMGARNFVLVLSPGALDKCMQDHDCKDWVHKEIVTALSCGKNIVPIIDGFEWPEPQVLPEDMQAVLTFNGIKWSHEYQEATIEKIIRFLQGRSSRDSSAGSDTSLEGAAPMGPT
ATP-dependent translocase ABCB1 (Homo sapiens), sequence (P08183 whole entry, looked up): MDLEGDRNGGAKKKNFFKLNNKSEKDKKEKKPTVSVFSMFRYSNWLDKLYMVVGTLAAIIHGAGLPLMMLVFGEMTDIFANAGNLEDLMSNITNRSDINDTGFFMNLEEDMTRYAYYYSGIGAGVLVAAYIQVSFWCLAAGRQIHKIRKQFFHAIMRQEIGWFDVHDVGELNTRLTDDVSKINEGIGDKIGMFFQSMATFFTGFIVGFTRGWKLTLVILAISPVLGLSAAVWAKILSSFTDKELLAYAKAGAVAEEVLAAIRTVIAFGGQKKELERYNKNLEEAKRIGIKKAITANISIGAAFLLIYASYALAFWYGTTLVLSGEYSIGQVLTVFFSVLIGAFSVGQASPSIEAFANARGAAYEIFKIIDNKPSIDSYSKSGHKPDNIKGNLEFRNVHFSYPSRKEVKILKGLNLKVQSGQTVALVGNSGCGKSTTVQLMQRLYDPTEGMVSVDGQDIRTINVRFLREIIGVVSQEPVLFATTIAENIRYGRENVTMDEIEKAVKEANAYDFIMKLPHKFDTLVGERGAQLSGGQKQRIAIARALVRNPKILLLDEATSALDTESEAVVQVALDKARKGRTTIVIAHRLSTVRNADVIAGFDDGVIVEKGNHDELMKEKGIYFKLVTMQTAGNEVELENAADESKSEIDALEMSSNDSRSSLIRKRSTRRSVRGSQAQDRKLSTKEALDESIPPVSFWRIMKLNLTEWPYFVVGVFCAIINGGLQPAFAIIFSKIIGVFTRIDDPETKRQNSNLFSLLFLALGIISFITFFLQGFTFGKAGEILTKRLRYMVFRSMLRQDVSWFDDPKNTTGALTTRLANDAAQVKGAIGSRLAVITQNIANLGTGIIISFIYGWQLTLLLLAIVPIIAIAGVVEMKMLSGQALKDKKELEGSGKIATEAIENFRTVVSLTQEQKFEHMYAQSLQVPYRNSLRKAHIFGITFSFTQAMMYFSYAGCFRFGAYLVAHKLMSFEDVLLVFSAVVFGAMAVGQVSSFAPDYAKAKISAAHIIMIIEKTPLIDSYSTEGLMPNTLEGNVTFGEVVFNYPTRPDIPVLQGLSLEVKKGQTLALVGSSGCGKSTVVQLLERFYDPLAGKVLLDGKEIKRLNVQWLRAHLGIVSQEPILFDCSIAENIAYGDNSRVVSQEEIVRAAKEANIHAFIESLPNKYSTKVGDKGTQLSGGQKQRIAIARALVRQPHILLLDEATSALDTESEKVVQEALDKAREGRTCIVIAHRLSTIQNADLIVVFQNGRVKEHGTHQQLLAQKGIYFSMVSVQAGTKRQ

Consider `COc1cc(OC)c(OC)cc1C=O`, for which the parasite load remaining in [1] is 70.8% (inactive). Further, the viability in [1] was 91.7%. In addition, the inhibition in assay [2] is -2.13% (inactive). Further, in assay [3], the red/green cell ratio (normalised) was 1.04 (inactive). In addition, the normalised cell number in [3] (setting [19]) turned out to be 1.13; in assay [3] (setting [20]) it was 1.18. Besides, in [4], the activity remaining was 109% (inactive). Further, the fold change in assay [5] (stronger effect = lower value) was 0.932 (inactive); in assay [5] (setting [21]), 0.878. The cell count was 9380 in assay [5] (setting [22]) and 10100 in assay [5] (setting [23]). Besides, the z-score was -0.272 (inactive) in assay [6] (setting [24]) and 0.673 in assay [6] (setting [25]). Also, in assay [7], the luciferase signal is 156 AU (inactive).

In the case of `CC[N+]1(C)CCCC(OC(=O)C(O)(c2ccccc2)c2ccccc2)C1` (centres undefined), in [8], the fluorescence slope change is 17.6% (inactive). Also, the results for the inhibition in assay [9] and in [2] were -29.9% and -2.23% (inactive), respectively. The molecule further registered a score in assay [10] of 1.45. This molecule also had a rescue above control in assay [11] of -4.25. In assay [12], the cytochrome c release ratio amounted to 1.2. The molecule also registered an inhibition of aggregation in [13] of 91.6%. In addition, the glutamate uptake change in assay [14] was -17.4%. In [15], the inclusion score came out at 2. The molecule also gave an aggregation suppression score in [16] of 1.25. Further, in assay [17], the survival was 2.83 (inactive). The parasite load remaining in assay [1] was 98.8% (inactive) and 137% (inactive). Moreover, in assay [1], the viability is 99.5% and 99.4%. For the same molecule, the red/green cell ratio (normalised) in assay [3] was 0.98 (inactive). The normalised cell number was 1.12 in [3] (setting [19]) and 1.1 in [3] (setting [20]). Further, the activity remaining in [4] is 116% (inactive). The values for the fold change in assay [5] (stronger effect = lower value) and in [5] (setting [21]) were 0.964 (inactive) and 1.14, respectively. In addition, the cell count came out at 8700 in [5] (setting [22]) and 9020 in assay [5] (setting [23]). For the same molecule, the z-score was -0.637 (inactive) in assay [6] (setting [24]) and -0.323 in assay [6] (setting [25]). Besides, the luciferase signal in [7] was 84 AU (inactive).

As to `CC(N)Cc1ccc(O)cc1` (centres undefined), the inhibition in [2] was -0.0931% (inactive). Further, the red/green cell ratio (normalised) in assay [3] was 0.93 (inactive). In addition, the normalised cell number was 1.27 in assay [3] (setting [19]) and 1.19 in assay [3] (setting [20]). Moreover, the activity remaining in assay [4] was 111% (inactive). Also, the remaining NAD in [18] is 10 nM (inactive).

With `C=CCC1(C(C)CCC)C(=O)N=C(S)NC1=O` (centres undefined), the inhibition was 1.58% in assay [9] and 2.84% (inactive) in assay [2]. The same molecule yielded a score in assay [10] of 1.49. For the same molecule, the rescue above control in assay [11] was 6.87. The cytochrome c release ratio in assay [12] is 0.94. In addition, in assay [13], the inhibition of aggregation was found to be 42.9%. The glutamate uptake change in [14] came to 8.72%. Also, the inclusion score in assay [15] is 2. This molecule had an aggregation suppression score in assay [16] of 1.19. For the same molecule, the parasite load remaining in assay [1] is 21.5% (inactive). Further, the viability in [1] came to 101%. In assay [3], the red/green cell ratio (normalised) is 1.3 (inactive). In addition, the normalised cell number in assay [3] (setting [19]) was 0.79; in assay [3] (setting [20]), 1.03. Moreover, in [4], the activity remaining is 110% (inactive). The fold change in assay [5] (stronger effect = lower value) is 0.918 (inactive); in assay [5] (setting [21]) it was 2.58. Besides, the cell count in assay [5] (setting [22]) came to 11400; in assay [5] (setting [23]), 12400. In [18], the remaining NAD was 10 nM (inactive). Also, the luciferase signal in assay [7] is 84 AU (inactive).

Regarding `COc1ccc2c(c1O)-c1c(OC)c(OC)cc3c1[C@H](C2)N(C)CC3`, the fluorescence slope change in assay [8] was 13.7% (inactive). Further, the survival in [17] was 5.58 (inactive). Besides, in [1], the parasite load remaining was 125% (inactive) and 105% (inactive) and 60.3% (inactive). For the same molecule, in assay [1], the viability was 106% and 65% and 79.8%. In assay [2], the inhibition was 3.42% (inactive). The red/green cell ratio (normalised) in [3] was 1.1 (inactive). In addition, the normalised cell number is 0.99 in [3] (setting [19]) and 1.09 in assay [3] (setting [20]). Moreover, the activity remaining in [4] was 116% (inactive). The figures for the fold change in assay [5] (stronger effect = lower value) and in assay [5] (setting [21]) were 0.862 (inactive) and 1.06, respectively. The cell count in [5] (setting [22]) was 9380; in [5] (setting [23]) it was 10900. Also, the luciferase signal in assay [7] was 72 AU (inactive).

A word on the viability: it is a read-out of living cells in per cent, often relative to untreated cells. Usually inhibition stands for the change of the read-out against control, counted positive when it falls.
